# Experimental data as given in PubChem BioAssay AID1347426 (Functional Genomics Laboratory (NCATS/FGL), 2020).
# Hit rate of the full screen: of about 31,000 sequences, about 1,400 (4.5%) were called active. Only a selection was taken, and actives are over-represented in it overall. Values without a mark were called inactive.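 How the source made its calls: active means median seed-adjusted z-score above 1 or below -1; inactive means the rest.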
# Experiment: Novel Modifiers of Survival Motor Neuron (SMN) Protein: Gene Identification via Genome-wide siRNA Screen;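 further: luminescence tracks full-length SMN protein made from the SMN2 reporter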
# Conditions: HEK293T SMN2-luciferase reporter, siRNA knockdown, 72 h; actives lie on both sides
# Method in brief: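 Steps: spot 1 pmol siRNA, add Lipofectamine RNAiMax in serum-free DMEM, seed HEK293T SMN2–luciferase reporter cells; incubate 72 h at 37 °C; add ONE-Glo; normalize luminescence to control siRNA, log10, MAD. Candidates: |MAD| > 1.0.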
row,Sequence,median seed-adjusted z-score
1,GCUCCCAUCAUGUACGUUUTT against GPR155,0.0681
2,CGACAGUCUUGCUGAAAAATT against NOTO,-0.193
3,GAACUAUAUUCUUCUGUGATT against CDH1,-0.24
4,CAACUUGGACAAGACCUUATT against GYS1,0.874
5,GAGACUCUGUGGACGUAAATT against ZNF101,0.336
6,GCGUCGUGGUCAUGAACAATT against PIP5K1C,-0.13
7,CUUUCGGUUUGAAGAAUAATT against ZC3H15,0.191
8,GGCUUUGUCAGUUCCCAGATT against SPRR2B,0.388
9,GCUAAGAGCUUCGUGCUGATT against LGALS1,0.033
10,GGUUCUAGCUGUCAACAUUTT against AP1G2,0.0657
11,CAUCUUAUCUACAUCUUAUTT against KCNK18,0.115
12,ACUUCAACGUGACCACAGATT against PNPLA6,0.309
13,GAACUAUGCUAUACCAGAATT against IQCH,0
14,AGCUCACCAGAGAAAUUUUTT against CHDH,0.0241
15,CUGCUGUUGUUACUACCCATT against USF1,0.16
16,CGUGAUUGACUAUGAGGAATT against GRM6,-0.0544
17,CGGCAAUCCUUACGGCUAATT against DSG4,-0.0211
18,UCUGCUAACCUGAAAGUAATT against CARD8,0.115
19,GGACAAAACUCCUCUCUAUTT against MED27,-1.62 (active)
20,GAGAAAUCGUGCUCAGUUATT against CNOT8,0.375
21,GCCUGUGAAUGUCCGAGAATT against AARSD1,-0.156
22,UGGUGACUCUCAUUUCGCATT against BCAP31,0.277
23,CGGUAUGCCUGUGACGACATT against FCER2,-1.75 (active)
24,GCGAUAUUAUCAUACUGGATT against ZNF470,-1.26 (active)
25,GAAAGACACUGGGACUCGATT against SNRNP35,0.172
26,CGAACUGCUUUAUGACCUATT against KIF20A,0.906
27,AGACUAUGAUAGAAUCCCATT against LGI3,-0.0189

row,Sequence,median seed-adjusted z-score
1,CCAUGACACGGUCCUCCAATT against ICAM2,0.269
2,UCUCAGAUCUCUUCCCAGATT against ROBO4,-0.431
3,CCAGAUUGCUAGUAUCUCATT against TRAK1,0.298
4,GGAAGAAUUUCAGUCAGAATT against ZNF436,0.00767
5,GAAUGUAACUUCACAACCATT against ZHX2,0.0708
6,AGGAGGUUACGGCACAAAATT against STK11,0.348
7,GCAUCGCAGUGCUAAACAUTT against DGKA,-1.36 (active)
8,CAAGAGCAAGCAAACCUAATT against OLR1,0
9,ACAGCAUUGUCAUUAGACATT against UBR5,0.114
10,GGACUCAGCAGGAUACAAUTT against FOXJ2,-0.627
11,GAAGUUCAUACUAAGCGUATT against TPR,-1.03 (active)
12,GACUCAUAUGGACCAGUUATT against ZNF460,-0.302
13,GGGACUUUUGCAAAGGAAATT against CLEC5A,-1.07 (active)
14,CUAUGGGUAUGACUACUUUTT against BPHL,-0.161
15,GCAUCGUGAUCGUUCCAAUTT against CHD1L,0.63
16,CAAAUCGCCUAAUAAACUUTT against KRT33B,0.04
17,CCAUCGGCAUCACCUUCUATT against SLC35C2,-0.483
18,GGUCAUAGGUUUUGGAUCUTT against HIATL1,0.327
19,CAAGAAUCUUAAGAUAGAATT against CD4,-0.566
20,GGAGAGACAUCGUCAGCUATT against AGXT,0.017
21,GCUGGUACCCGUCAACAAATT against ABCC10,-1.56 (active)
22,CUUCCACCCGAGUACCUUUTT against HDAC10,-0.165
23,GGAGUUUCCAGAUCUCAAATT against LGR6,0.237
24,GCUCAGAAGCAGUAAUGCATT against PQBP1,-1.12 (active)
25,CGAGAAGAGGAUUAAAGGATT against HAND1,0.161
26,GAUUGGUGGUUGGAACAUUTT against ECE2,0.794
27,GGCUUAACAUUGAACGAAUTT against CRY2,0.0209
